Values joined by “and” are separate entries in the source; they are usually repeats but may differ in a detail not shown here. Equal entries are not always repeated. Some compounds were tested as several samples or in several runs, with calls that do not always agree. Active and inactive are the calls of the source. How the source made its calls: active means hit-call score of the fitted dose curve at least 0.9, where 1 is the maximum; inactive means score below 0.9.
experiment: ATG_PXRE_CIS: Attagene CIS-FACTORIAL HepG2 Assay for human Pregnane X Receptor Element (PXRE) (AID 2282957); details: HepG2 Attagene CIS-FACTORIAL PXRE reporter, mRNA; actives raise or lower the signal
Summary of the method: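 Transfect HepG2 with MRTUs (cis promoter elements); dose chemical, incubate 24 h; isolate RNA, RT with oligo(dT), PCR, 6-FAM label, HpaI cut, CE. Gain/loss fit vs DMSO.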

SMILES	AC50	outcome
Sc1ccccc1	25.4 µM (active)	inactive
O=C(O)C(F)(F)C(F)(F)C(F)(F)C(F)(F)C(F)(F)C(F)(F)C(F)(F)C(F)(F)F	22.7 µM (active) and 38.2 µM (active) and 13.6 µM (active)	–
CCC(=O)O[C@H]1CC[C@H]2[C@@H]3CCC4=CC(=O)CC[C@]4(C)[C@H]3CC[C@]12C	26.7 µM (active) [middle of 4 runs]	–
CC#Cc1cc(C)nc(Nc2ccccc2)n1	26.5 µM (active)	–
CN(C)CCO	100 µM (active)	inactive
ClC1=C(Cl)[C@]2(Cl)[C@@H]3[C@@H]4C[C@@H]([C@H]5O[C@@H]45)[C@@H]3[C@@]1(Cl)C2(Cl)Cl	2.36 µM (active)	–
CCOCCOC(C)=O	–	inactive
Oc1ccc(Cl)cc1Cl	64.5 µM (active)	–
Clc1ccc(Cl)cc1	–	inactive
O=C(O)C(F)(F)C(F)(F)C(F)(F)C(F)(F)C(F)(F)C(F)(F)C(F)(F)C(F)(F)C(F)(F)F	57.5 µM (active)	inactive
O=C(N[C@H]1CN2CCC1CC2)c1cc2ccoc2cn1	–	inactive
Cc1cccc([N+](=O)[O-])c1	–	inactive
Cc1ccc(O)c(C)c1	–	inactive
Cc1cccc(C)c1N	–	inactive
c1cc2ccc3cccc4ccc(c1)c2c34	8.77 µM (active)	–
C1CC2OC2CC1C1CO1 (configuration not stated)	59.2 µM (active)	–
Cc1cc2c3c(c1)C(c1ccccc1)=N[C@@H](NC(=O)c1ccncc1)C(=O)N3CC2	0.909 µM (active)	–
CCCCCCCCCC[N+](C)(C)CCCCCCCCCC	–	inactive
CCCCCCCCOC(=O)c1ccccc1C(=O)OCCCCCCCC	5.64 µM (active)	–
